DT40 TDP1 CPT = qHTS for Inhibitors of human tyrosyl-DNA phosphodiesterase 1 (TDP1): qHTS in cells in presence of CPT; chicken DT40 Tdp1-/-;hTDP1 cells + 20 nM CPT, ATP luminescence, 48 h; Potency, µM (top dose mostly 46.2 µM), without a hit: at the highest dose activity change, negative = growth inhibition, usual class: inhibitors; AID 686979, 2013; 12% of 420,000 active; further: potency means the concentration at half of the fitted maximal effect; nearly all actives have a fitted effect of over 55% in size
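Chicken DT40 Tdp1-/- cells stably complemented with human TDP1 were seeded at 400 cells/well in medium containing 20 nM camptothecin, exposed to pin-transferred compounds, and grown at 37 °C for at least 48 hr. Viability was read as ATP luminescence.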
IL1B secr inh = qHTS for Inhibitors of Inflammasome Signaling: IL-1-beta AlphaLISA Primary Screen | THP-1 LPS/ATP IL-1B secretion, AlphaLISA, 16 h; stronger effect = lower value | activity change, % at 57.5 µM | 4.7% of 360,000 active; in the data active means activity change below about -50%; inconclusive means mostly about -30% to -49%
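THP-1 cells pretreated 1 hr with compounds (up to 57.5 uM final), then stimulated with LPS (250 ng/mL final) plus ATP (1.25 mM final); secreted IL-1B measured by AlphaLISA after 16 hr, decreased signal indicating inhibition.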
HT1080NT lethal = qHTS for induction of synthetic lethality in tumor cells producing 2HG: qHTS for the HT-1080-NT fibrosarcoma cell line. HT-1080-NT fibrosarcoma viability, CellTiter-Glo ATP luminescence, 48 h. Potency, µM (titrated, usually from 46.1 µM), for inactives: top-dose activity, negative = less viability, most hits filed as cytotoxic. 1.6% of 360,000 active. AID 686970, 2013;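 further: NT is the 2HG producing partner of a matched IDH1 knockdown line; potency means the concentration at half of the fitted maximal effect; 0% = DMSO-treated cells and -100% = media-only wells without cells; nearly all actives have a fitted effect of over 55% in size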
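Fibrosarcoma NT cells, 750 per well in 5% FBS RPMI, were exposed to compound for 48 hours. Viability: CellTiter-Glo luminescence.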
HT1080 IDH1KD tx = qHTS for induction of synthetic lethality in tumor cells producing 2HG: qHTS for the HT-1080-IDH1KD cell line. HT-1080 IDH1 knockdown viability, ATP luminescence, 48 h. Potency, µM (highest dose often 46.1 µM), for inactives: top-dose activity, negative = toxicity, usual class: cytotoxic. AID 686971, 2013. 2% of 360,000 active;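 further: potency means the concentration at half of the fitted maximal effect; 0% = DMSO wells and -100% = cell-free medium wells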
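IDH1KD HT-1080 cells, 750/well, RPMI + 5% FBS; compound pinned after 2 h settling; 48 h, 37 °C; CellTiter-Glo luminescence; % activity normalised to DMSO and no-cell wells; curves fitted, classed by r2 and efficacy.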
TDP1 cell noCPT = qHTS for Inhibitors of human tyrosyl-DNA phosphodiesterase 1 (TDP1): qHTS in cells in absence of CPT. DT40 Tdp1-/- hTDP1 cells, no CPT, ATP luminescence, 48 h. Potency, µM (doses to about 46.2 µM), inactives show at the highest dose activity change, negative = growth inhibition, hits mostly inhibitors. 15% of 420,000 active. AID 686978, 2013; further: potency means the concentration at half of the fitted maximal effect; nearly all actives have a fitted effect of over 55% in size
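A cellular qHTS used chicken DT40 cells lacking endogenous Tdp1 but carrying stably transfected human TDP1. Compounds were applied without camptothecin, and cell growth kinetics were judged by ATP-dependent luminescence after ≥48 hr.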
Numbers without * were called inactive; i = inactive; u = inconclusive; x = no result given; ! = repeats disagree; [ ] = dose if it differs, or a comment. The list is not random: actives were taken first. Their share in the collection is about 19%. Unless noted, the call rests on the fitted dose curve; in most records, active means well fitted curve in the direction sought with a large enough effect; inconclusive means small, poorly fitted or top-dose-only effect, or another doubt; inactive means no such curve, though single readings can be large; an effect the other way counts as inactive or inconclusive. Unless noted, on the % scale 0 is the no-effect control and ±100 the full control effect.

SMILES	DT40 TDP1 CPT	IL1B secr inh	HT1080NT lethal	HT1080 IDH1KD tx	TDP1 cell noCPT
Cc1ccsc1C=Nc1ccc(O)cc1	u	-99*	-8%	23µM*	u
COc1cccc(-c2nn(-c3ccc(F)cc3)cc2C(=O)NCC2CCCO2)c1 (stereo not drawn)	23µM*	-9	-6%	-7%	23µM*
CC1(c2ccc3ccccc3c2)NC(=O)N(CC(=O)N2CCN(c3ccccc3O)CC2)C1=O (stereo not drawn)	u	i	-6%	0%	13µM*
Cc1ccccc1/C(N)=N/O	-5%	10	25%	28%	5%
CCN(C(=O)COC(=O)c1c2c(nc3ccccc13)CCC2)c1c(N)n(Cc2ccccc2)c(=O)[nH]c1=O	u	u	0%[9.24 µM]	-5%	-21%
COc1cccc(OCC(O)CNC2CCCC2)c1 (stereo not drawn)	1%	-15	-6%	-14%	-9%
O=c1cccc2c1c1cc[nH]c3ccc(=O)n2c31	9.2µM*	-72*	-30%	-23%	18µM*
CCOC(=O)c1c(C)[nH]c(N=Nc2ccc(OC)cc2)c1C	u	-14	2%	0%	-14%
CCCCNc1c(-c2ccc(OC)c(Sc3ccc(OC)cc3)c2)nc2cnccn12	u	55	29µM*	u	23µM*
NC(Cc1ccccc1)c1csc(Nc2nncc3ccccc23)n1 (stereo not drawn)	21µM*	-26	u	u	23µM*
CC1(C(=O)NCc2ccccc2)Cc2c(-c3cccc(C(F)(F)F)c3)ccnc2O1 (stereo not drawn)	3.7µM*	68	u	3.7µM*	5.8µM*
COC(=O)CN(c1ccc(OCc2ccccc2)cc1)S(C)(=O)=O	-21%	2	14%	0%	u
Cc1c(C(=O)N2CCCCCC2)c(S(=O)(=O)NCc2ccccc2Cl)c(C)n1C	-28%	-11	3%	-3%	-17%
CC(C)(C)CC(=O)NC(=S)NCc1ccccc1	u	84	-5%	-3%	0%
COc1ccc2[nH]c(=O)c(C(c3nnnn3C3CCCC3)N3CCN(Cc4ccc5c(c4)OCO5)CC3)cc2c1 (stereo not drawn)	26µM*	u	-28%	u	u
FC(F)(F)c1cc(CN2CC3(CCNCC3)C2)cc(C(F)(F)F)c1	18µM*	x	x	x	7.3µM*
COc1ccc(C(CNC(=O)c2oc3ccccc3c2C)N2CCCC2)cc1 (stereo not drawn)	21µM*	-13	-14%	-12%	u
CN1OC[C@@H]2CN[C@H](c3ccc(-c4cc5ccccc5o4)cc3)C[C@@H]21	16µM*	-10	u	-26%	23µM*
COc1cccc(NC(=O)CN(C)CC(=O)NCc2ccc(F)cc2)c1	u	14	-1%	-12%	-26%
Cc1ccc(NC(=O)c2sc3ccccc3c2Cl)cc1	-23%	x	x	x	-3%
COCC(=O)N1CCC[C@@]2(CCN(Cc3ccc(C#N)cc3)C2)C1	0%	x	x	x	-2%
O=C(Nc1cccc(Cl)c1)Nc1ccc2nccnc2c1	u	u	-6%	-9%	u
COCCn1c(=O)c(C)nc2cnc(Oc3cccc(Cl)c3)nc21	-27%	x	x	x	-14%
CC(C)C1C(=O)N(Cc2cn(CCC3OCCO3)nn2)CCS(=O)(=O)N1Cc1ccc(-c2ccc(Cl)c(Cl)c2)cc1 (stereo not drawn)	2.1µM*	-27	u	18µM*	0.92µM*
COc1ccc(-c2cn3nc(N4CCC(C(=O)NCc5ccc(F)cc5)CC4)sc3n2)cc1	-33%	x	x	x	u
COc1ccccc1CNC(=O)CCNS(=O)(=O)c1cc(Br)cnc1N	u	16	1%	-2%	u
CCCCn1c(N)c(N(CCOC)C(=O)CSCc2ccc(Cl)c(Cl)c2)c(=O)[nH]c1=O	-26%	-13	-2%	0%	u
